# Assay outcomes: PubChem BioAssay, several laboratories
# This is a sample that favours compounds with a hit; in the whole collection about 5.2% have one here.
# A3A deaminase: inhibitors of human APOBEC3A DNA deaminase; P31941; recombinant A3A, FAM/TAMRA ssDNA deamination fluorescence; inhibition, % at 20 µM; 0.41% of 330,000 active;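 active = at least 40% inhibition at 20 µM here, with at most 30% in a related deaminase screen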;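 also: plate controls were A3A with DMSO for no effect and wells lacking A3A enzyme for full effect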
# Target sequence (P31941 whole entry, looked up): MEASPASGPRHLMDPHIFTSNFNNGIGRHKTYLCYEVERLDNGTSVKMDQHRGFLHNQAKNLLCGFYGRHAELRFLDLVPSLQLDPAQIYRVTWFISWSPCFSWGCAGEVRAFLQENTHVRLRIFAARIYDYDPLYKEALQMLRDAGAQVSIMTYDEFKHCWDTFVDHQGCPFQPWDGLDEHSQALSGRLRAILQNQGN
# A3G deaminase: APOBEC3G (human) deaminase inhibition | 0.28% of 330,000 active | recombinant A3G, ssDNA deamination FAM/TAMRA fluorescence | AID 493012 | inhibition, % at 20 µM;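 active = inhibition of at least 40% at 20 µM, with no more than 30% in the related APOBEC3A deaminase screen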;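 also: plate controls were DMSO wells with A3G for no effect and wells lacking A3G enzyme for full effect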
# CR mimetic SO: lowers age-related superoxide in aged yeast cells; S. cerevisiae aged cells, superoxide DHE fluorescence; hits give low values; superoxide response (% of plate mean), % at 10 µM; 0.18% of 330,000 active;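 active = superoxide response under a set limit, about three screen SD below normal, cut at about 65% in these data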;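 also: yeast aged for seven days with compound at 30 °C before DHE staining; 100% = average MFI of all compound-treated wells on the plate with controls excluded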
# PfM18AAP inh: blocks P. falciparum M18 aspartyl aminopeptidase; recombinant PfM18AAP, H-Glu-NHMec fluorogenic cleavage; inhibition, % at 7.35 µM; 1.2% of 290,000 active; AID 1822;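 active = inhibition above the campaign mean inhibition over all tested compounds plus 3 SD, cut at about 28% in these data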;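 also: 0% = plate median of test compound wells and 100% = 2 mM ZnCl2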
# CendR NRP1 mod: NRP-1/CendR interaction modulation; FAM-RPARPAR peptide binding to NRP-1, fluorescence polarization; O14786; 0.85% of 360,000 active; inhibition, % at 25 µM; AID 602438;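 active = inhibition or corrected inhibition above about 18%, plus a signal ratio from 0.5 to 1.5, limit read from the data, passing the limit was not always enough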
# ALR H2O2 inh: blocks human ALR sulfhydryl oxidase activity | P55789 | purified ALR, DTT oxidation, H2O2 HRP-luminol luminescence | inhibition, % (test concentration not listed) | 3.8% of 290,000 active | AID 485317;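 active = mean replicate inhibition above about 79%, with every replicate also reaching it, limit read from the data; inconclusive = only one of the two criteria met; inactive = mean below limit and not every replicate reaching it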
# Target sequence (P55789 whole entry, looked up): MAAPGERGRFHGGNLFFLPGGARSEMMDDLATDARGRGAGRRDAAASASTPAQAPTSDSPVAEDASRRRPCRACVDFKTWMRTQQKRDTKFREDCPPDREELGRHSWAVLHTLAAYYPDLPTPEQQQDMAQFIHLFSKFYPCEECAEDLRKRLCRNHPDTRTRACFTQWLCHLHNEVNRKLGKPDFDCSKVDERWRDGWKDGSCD
# * marks the source's active call; other numbers are inactive results; ? = inconclusive; / = no result given.
SMILES,A3A deaminase,A3G deaminase,CR mimetic SO,PfM18AAP inh,CendR NRP1 mod,ALR H2O2 inh
Cc1csc2ncnc(NNC(=O)c3ccc(Cl)cc3)c12,0.0,2.1,96.7,7.2,-3.1,?
Cc1cccnc1NC(=O)CN1C(=O)NC(C)(c2ccc3ccccc3c2)C1=O (stereo not given),-0.5,-2.9,113.3,/,27.9*,3.8
COc1c(OC(C)=O)c(=O)n2c3ccccc3c3ccnc1c32,-3.0,-7.8,89.4,/,0.7,-0.8
Cc1c(C#N)c(NC(=O)CCl)n(Cc2ccc(F)cc2)c1C,3.3,-6.9,113.4,4.8,-9.0,32.2
Cc1ccc(NC(=O)COC(=O)[C@@H]2CCCN2C(=O)c2cccs2)cc1S(=O)(=O)N(C)C,-10.1,-1.7,99.0,2.8,10.7,/
Cc1ccccc1-c1nc(CS(=O)(=O)CC(=O)NCCCN2CCN(C)CC2)c(C)o1,2.6,-0.2,83.1,1.2,9.6,-4.4
Nc1c(C(=O)N2CCOCC2)sc2nc3c(cc12)CCCC3,0.6,1.3,94.5,30.5*,6.6,/
O=C(Nc1ccc2oc(-c3ccccc3F)nc2c1)c1ccc2c(c1)OCCO2,3.3,-3.4,101.0,0.7,-6.8,0.8
CCc1ccc(C(=O)Nn2cnc3ccccc3c2=O)cc1,-0.1,-8.3,102.8,-11.4,-8.1,-5.2
CN(C)c1ccc(/C=N/NC(=O)c2ccc3c(c2)OCCO3)cc1,-3.9,-5.7,104.4,6.7,8.5,98.0*
Cc1ccc(Sc2ncnc3onc(C)c23)cc1,-1.9,-4.8,117.1,-3.4,2.9,99.2*
O=C(O)c1cc(NCc2cccs2)ccc1N1CCOCC1,-0.6,-0.8,109.9,-3.7,-6.5,98.2*
COc1cc(/C=N/N=C2/C(=O)Nc3ccccc32)cc(OC)c1O,3.2,1.4,114.7,20.7,24.7*,95.4*
CC1=NN(c2nc(-c3ccc(C#N)cc3)cs2)C(=O)C1,-4.5,-6.6,93.0,2.7,/,-5.8
COc1cc(C(=O)NCCc2ccc3c(c2)OCCO3)ccc1OCC(=O)N1CCOCC1,-1.9,-5.9,97.6,-2.0,-13.9,-23.0
O=C(N/N=C\c1ccccn1)C1COc2cc3ccccc3cc2O1 (stereo not given),-0.1,0.2,102.1,1.3,5.4,/
S=C(NCCCN1CCOCC1)Nc1ccc(Nc2ccccc2)cc1,-1.0,-4.0,104.7,3.3,-0.9,99.3*
OC1CCN(C(=S)Nc2ccc(Nc3ccccc3)cc2)CC1,1.2,-3.1,88.8,7.4,1.8,99.1*
O=C(COC(=O)c1cc(Cl)ccc1O)NCCNC(=O)COC(=O)c1cc(Cl)ccc1O,13.7,4.0,107.0,-17.8,-7.1,0.1
O=C1CC(SCc2nc3ccccc3[nH]2)C(=O)N1c1cccc(Cl)c1 (stereo not given),-1.0,-9.8,94.7,-15.5,-14.3,98.0*
CCOc1ccc(NS(=O)(=O)c2ccc(C(=O)N(C)CC(=O)Nc3ccc(OC)cc3)cc2)cc1,-2.9,-8.3,99.1,/,-0.1,-1.0
Cc1onc(-c2ccccc2)c1C(=O)N1CCCC1,4.0,17.9,96.3,-0.2,20.8*,-2.7
O=C(Nc1ccccc1)NC1(C(=O)N2CCC(O)CC2)CCCCC1,-2.1,-2.4,91.8,-5.0,9.2,-1.4
Cc1nn(-c2nnc(C)c(=O)[nH]2)c(C)c1SCC(=O)Nc1ccc(C(C)C)cc1,-1.0,-2.7,112.9,-0.1,-13.1,97.6*
C[C@@]12C(=O)N(c3ccc(C(F)(F)F)cc3)C(=O)N1[C@@H]1c3ccccc3OC[C@@H]1[C@H]2c1ccccc1,-0.8,-10.4,90.5,-3.3,27.6*,-2.0
SMILES,A3A deaminase,A3G deaminase,CR mimetic SO,PfM18AAP inh,CendR NRP1 mod,ALR H2O2 inh
C/C(=N/NC(=O)CSc1nc2ccccc2s1)c1ccncc1,-3.1,-6.2,105.7,-0.4,-0.5,5.8
COC(=O)Oc1ccc(/C=N/NC(=O)CN(c2ccccc2Br)S(C)(=O)=O)cc1OC,5.9,3.9,96.7,/,23.4*,39.5
COc1cc(-c2nc3ccccn3c2/N=C/c2cccc(F)c2)ccc1O,-0.4,-2.7,98.7,5.9,2.4,77.6*
C=CCn1c(SCC(=O)NC2CC2)nnc1-c1cccc(OC)c1,-0.6,5.5,96.1,-2.3,8.4,3.3
CCc1ccc(-c2nc(CCl)cs2)cc1,-2.9,-6.2,100.2,-8.8,-9.2,20.5
CCOC(=O)c1sc(NC(=O)CSc2nccn2C)nc1C,-6.9,-10.5,105.8,-8.4,10.6,98.0*
CNc1nnc(-c2cccc(N(C)C)c2)s1,0.9,2.8,123.4,5.0,-3.3,99.0*
